# System: FXR:RXRa (NR concentration 270 nM, RXRa partner concentration 90 nM)
# Assay: PBM binding z-score (relative to random genomic background probes); higher = stronger binding; sequences stand for … in GC…GCGATTGACAGCGTAGAATGAAGG
# Procedure, shortened: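 Binding z-scores were set against random background probes. The data came from custom Agilent 4×180K protein-binding microarrays carrying double-stranded probes with 34-nt variable regions, incubated 1 h with ligand-free nuclear receptor dimers. Partner-specific antibodies detected binding, and scanned fluorescence was regression-normalized.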
row,Sequence,PBM binding z-score
1,CCTACTGGGCCAAAGGTCATTGCTTCCAATGCTC,4.94
2,TCTATCAGTTGATTAGGGCAACCGAAACAGCGGA,-0.144
3,TCGAGTAGGTGAGGGGCATTCAGAATGGCGTCGA,0.283
4,CCGAATGGGGCATAAGGTTACCATAAGCCAGCCC,0.489
5,CGTCCAAGGTCAATGCTAGGTCCGTGAAAGCATT,6.89
6,CCGACTGGGGCAGAAAGGTTATCATACCATCCGG,0.492
7,AGAATGAGGTTACCAAAGAGCAGGGAAACGCTTG,1.71
8,TCTTGTAGAGCAGCAGGTTAAGAAAGCTGGCCAA,-0.000312
9,CAAACTAGATCACAGAGGTCAAAGTCCGTGCGTA,4.82
10,CCTACAGGGCCATTCAGAGGTCATTGATCATATG,3.14
11,CGAACTAGCTCATTGACAGGACAGTGAATAGTAA,-0.457
12,GGAACGAGGGCATTCGGGTTGATAGCATGGCGAT,1.28
13,CTCGAAAGGTCCTGCTCAGGTGAGTATACCAAAC,0.485
14,AGAATGAGGATATACGTAGATCAGGGAAGAAAGT,-0.224
15,ATCGAAAGGTCTAGGTGAGTATAGAGAAAGGGAA,0.504
16,TTACCAAGGTGAGCTGAGGTCGTTGATCCAACTC,2.68
17,GATACAGAGTCAAGGCCAGAGTACGCGTATTGAT,-0.608
18,CGTCCAAGGTCAGAGAGATCAGTGAATGCCGAGT,4.93
